According to PubChem BioAssay (EPA / NIEHS):
“And” between values parts separate entries of the source, which are not always exact repeats. Equal entries are not always repeated. More than one record can exist for a structure, and the calls need not agree. The source made the active and inactive calls. How the source made its calls: active means hit-call score of the fitted dose curve at least 0.9, where 1 is the maximum; inactive means score below 0.9.

Assay: ATG_Ets_CIS: Attagene CIS-FACTORIAL HepG2 Assay for human Erythroblast Transformation Specific (ETS) (AID 2282941)
Details: HepG2 ETS cis-reporter transcription; AC50: actives raise or lower the signal unless noted; outcome: actives raise or lower the signal unless noted
Protocol: ATG_CIS is a cell-based, multiplexed-readout assay that uses HepG2, a human liver cell line, with measurements taken at 24 hours after chemical dosing in a 24-well plate.ATG_Ets_CIS is one of 52 assay component(s) measured or calculated from the ATG_CIS assay. It is designed to make measurements of mRNA induction, a form of inducible reporter, as detected with fluorescence intensity signals by Reverse transcription polymerase chain reaction (RT-PCR) and Capillary electrophoresis technology.Data from the assay component ATG_Ets_CIS was analyzed into 1 assay endpoint. This assay endpoint, ATG_Ets_CIS, was analyzed with bidirectional fitting relative to DMSO as the negative control and baseline of activity. Using a type of inducible reporter, measures of mRNA for gain or loss-of-signal activity can be used to understand the reporter gene at the transcription factor-level as they relate to the gene ETS1. Furthermore, this assay endpoint can be referred to as a primary readout, because this assay has produced multiple assay endpoints where this one serves a reporter gene function. To generalize the intended target to other relatable targets, this assay endpoint is annotated to the dna binding intended target family, where the subfamily is winged helix-turn-helix.
Human liver HepG2 cells are transiently transfected with multiple reporter transcription units (MRTUs) in 6-well plates using FuGene 6 reagent (Roche; 3 ml FuGene/1 mg DNA). The MRTU constructs are regulated by a cis-regulating element (promoter). […] A major difference between the CIS and TRANS system is that in CIS activities of endogenous TFs are measured, whereas the TRANS assay evaluates changes in activities of exogenous, chimeric NR-Gal4 proteins. […] At the end of 24 hour incubation, total RNA was isolated using TriZol reagent (Invitrogen). The isolated RNA is then reverse-transcribed using oligo(dT) primer and Mo-MLV reverse transcriptase (Invitrogen) with DNAse I (Ambion) treatment for 30 min. The one-tenth of the produced cDNA was amplified by PCR using Taq DNA polymerase (Invitrogen) and two reporter sequence-specific primers. The PCR products were fluorescently labeled by primer extension with 6-arboxyfluorescein (6-FAM) 5'-labeled reporter sequence-specific primer (2 min at 95 C, 20 s at 68 C and 10 min at 72 C) and these products were digested with 5U of HpaI (New England Biolabs) for 2h at 37 C. The fragments were purified using Qiaquick PCR columns (Qiagen), analyzed on an ABI 3130xL genetic analyzer (Applied Biosystems) with peak positions identified by using a set of X-rhodamine (ROX)-labeled MapMarker1000 molecular weight standards (BioVentures). The raw capillary electrophoresis data was processed using Attagraph software (Attagene).

SMILES	outcome	AC50
O=S(=O)(O)c1ccc2cc(O)ccc2c1	inactive	
CCCCCCCCCCCCCCCC(=O)OC	inactive	
Cc1cncc(C)c1	inactive	
CCCCCCCCCCCC(=O)NCCCN(C)C	inactive	
c1ccc(CNc2ncnc3c2ncn3C2CCCCO2)cc1 (stereo not given)	inactive	
O=C(F)C(F)(F)C(F)(F)C(F)(F)C(F)F	inactive	
CCC(C)c1nccnc1OC (stereo not given)	inactive	
NC(=NCCCCCCN=C(N)/N=C(\N)Nc1ccc(Cl)cc1)/N=C(\N)Nc1ccc(Cl)cc1	inactive	7.45 µM (active) and 6.93 µM (active)
O=C1OC(=O)C(F)(F)C1(F)F	inactive	
CC(C)(c1ccc(Oc2ccc(N)cc2)cc1)c1ccc(Oc2ccc(N)cc2)cc1	inactive	
C=C(c1ccc(C(=O)O)cc1)c1cc2c(cc1C)C(C)(C)CCC2(C)C	inactive	
COc1cccc(O)c1	inactive	
O=C(Nc1cccc([N+](=O)[O-])c1)c1cc2ccccc2cc1O	inactive	
CCCCc1ccc2ccccc2c1S(=O)(=O)O	inactive	
CN(C)c1ccc(C(=C2C=CC(=[N+](C)C)C=C2)c2ccccc2)cc1	inactive	10.1 µM (active)
CC(C)(C)c1ccc(CCC=O)cc1	inactive	
CCCCCCCCCCCCCCC	inactive	
CNNCc1ccc(C(=O)NC(C)C)cc1	inactive	
O=C(c1ccccc1)c1ccccc1	inactive	

SMILES	outcome	AC50
Cc1cc(C(C)(C)C)c(O)c(C(C)(C)C)c1	inactive	33.4 µM (active)
Cc1ccc(S(=O)(=O)O)cc1	inactive	
O=c1cc(-c2ccccc2)oc2ccc3ccccc3c12	inactive	
COC(=O)C(F)(F)C(F)(F)C(F)(F)F	inactive	
O=S(=O)(O)C(F)(F)C(F)(F)C(F)(F)C(F)(F)C(F)(F)C(F)(F)C(F)(F)C(F)(F)C(F)(F)C(F)(F)F	inactive	
O=C(O)CCC(F)(F)C(F)(F)C(F)(F)C(F)(F)C(F)(F)F	inactive	
CCCCCC(C)OC(=O)COc1ccc(Cl)c2cccnc12 (stereo not given)	inactive	
CCCCCc1ccc(O)cc1	inactive	
CCOCCOCC	inactive	
Oc1ccc(Cc2ccccc2O)cc1	inactive	
COc1cc([N+](=O)[O-])ccc1N	inactive	
O=C(c1cc(O)c(O)c(O)c1)c1ccc(O)c(O)c1O	inactive	
CCc1cccc(CC)c1NC(=O)C(=O)O	inactive	
CC(C)[C@@H]1CC[C@@H](C)C[C@H]1O	inactive	
CCO[Si](CCC1CCC2OC2C1)(OCC)OCC (stereo not given)	inactive	
CC1=CC(=O)c2ccccc2C1=O	inactive	
OCC1CCC(CO)CC1 (stereo not given)	inactive	
CC1CNCC(C)O1 (stereo not given)	inactive	
